High-throughput results as filed in PubChem.
POLI inh = blocks human DNA polymerase iota activity; Pol iota fluorescent replication assay, 10 min; Potency, µM (titrated, usually from 115 µM), for the others: at the highest dose activity, negative = inhibition, actives largely listed as inhibitors; 390,000 compounds, 1% hits; AID 588590
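Pol iota at 10 nM preincubated 15 min with compounds at room temperature; reaction started with fluorescent substrate, 50 nM final. Fluorescence read kinetically at 0 and 10 min; buffer-only wells as negative control.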
POLK inh = inhibitors of human DNA polymerase kappa. Q9UBT6. purified Pol kappa, fluorescent DNA synthesis assay, 10 min. Potency, µM (titrated, usually from 107 µM), for inactives: at the top dose activity, negative = inhibition, most hits filed as inhibitors. 400,000 compounds, 0.53% hits; also: % is scaled to controls: 0 for no effect and ±100 for the full control effect
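Kinetic fluorescence screen: compound preincubated 15 min RT with 10 nM enzyme; 50 nM substrate (final) initiates; reads at 0/10 min.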
FEN1 inhibitor = blocks human flap endonuclease 1 | Potency, µM (doses to about 114 µM), inactives show top-dose activity change, negative = inhibition, most hits filed as inhibitors | P39748 | 390,000 compounds, 0.35% hits | Recombinant FEN1 flap cleavage, fluorescence, 15 min; also: % is scaled to controls: 0 for no effect and ±100 for the full control effect; nearly all actives have a fitted effect of over 65% in size
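Read-out was taken twice, immediately and after 15 min, following addition of 50 nM substrate to 10 nM FEN1 that had sat with test compound for 15 min at room temperature. Curves came from a four-parameter Hill model.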
POLB inh = blocks human DNA polymerase beta activity | Pol beta primer extension/strand displacement, fluorescence kinetic | Potency, µM (highest dose often 114 µM), without a hit: at the top dose activity change, negative = inhibition, usual class: inhibitors | 340,000 compounds, 1.3% hits | AID 485314; also: % is scaled to controls: 0 for no effect and ±100 for the full control effect
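Homogeneous kinetic assay of primer extension and strand displacement by 10 nM Pol beta, preincubated 15 min at room temperature with compound before 50 nM substrate (final) was added. Read at 0 and 10 min; four-parameter Hill fit.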
WRN helicase inh = WRN helicase (human) inhibition. WRN helicase unwinding, fluorescent forked duplex, kinetic. Potency, µM (titrated, usually from 114 µM), inactives show top-dose activity change, negative = inhibition, usual class: inhibitors. 360,000 compounds, 0.46% hits; also: % is scaled to controls: 0 for no effect and ±100 for the full control effect; nearly all actives have a fitted effect of over 55% in size
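WRN at 20 nM final was preincubated with compound for 15 min at room temperature; reaction started with 100 nM forked duplex oligonucleotide carrying fluorophore and quencher plus 2 mM ATP (final). Unwinding followed kinetically by red fluorescence (ex 525/em 598 nm).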
Pol eta inh = DNA polymerase eta (human) inhibition; 390,000 compounds, 1.2% hits; Potency, µM (series often up to 114 µM), inactives show at the highest dose activity change, negative = inhibition, actives largely listed as inhibitors; recombinant Pol eta, fluorescent DNA replication assay; Q9Y253; AID 588591; also: % is scaled to controls: 0 for no effect and ±100 for the full control effect
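Fluorescent replication assay: 50 nM final substrate added after a 15 min room-temperature compound preincubation with 10 nM enzyme. Signal taken at 0 min and again at 10 min.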
An asterisk follows results filed as active; ? = inconclusive; / = no result given; [ ] = dose if it differs, or a comment. In the library only some 2.4% were active in any assay of this set; here they are far more common. Calls follow the shape of the dose curve; as a rule, active = well fitted curve in the direction sought with a large enough effect; inconclusive = small, poorly fitted or top-dose-only effect, or another doubt; inactive = no such curve, though single readings can be large; an effect the other way counts as inactive or inconclusive. Potency is read from the fitted curve at half-maximal effect.

SMILES	POLI inh	POLK inh	FEN1 inhibitor	POLB inh	WRN helicase inh	Pol eta inh
CC(=O)Nc1ccc(S(=O)(=O)NCCC(=O)OCC(=O)N2CCN(C(=O)c3ccco3)CC2)cc1	45µM*	-32%	-2%	45µM*	?	?
CCCN1CNc2c(c(=O)[nH]c(=S)n2CCc2ccc(C)cc2)C1	13%	-3%	-2%	/	/	/
CCC(Nc1ccc(-c2nc(-c3ccco3)no2)cc1[N+](=O)[O-])c1ccccc1 (stereo not drawn)	9%	-28%	-2%	-23%	/	-10%
O=C1CC(SC(=S)C2CCCC2=O)C(=O)N1 (stereo not drawn)	/	/	/	/	35µM*	7.1µM*
COc1ccccc1/C=C/C=N/NC(=O)c1cc(-c2ccco2)[nH]n1	?	?	-2%	25µM*	-22%	?
O=C(O)c1c2c(nc3ccc(S(=O)(=O)N4CCC(C(=O)N5CCCCC5)CC4)cc13)CCCC2	?	?	-5%	-2%	-12%[57.1 µM]	32µM*
COc1ccc(C(OCCN2CCC[C@H](C(=O)O)C2)(c2ccc(OC)cc2)c2ccc(OC)cc2)cc1	/	-9%[12 µM]	/	/	/	/
C/C(=N\NC(=O)C1CC1)c1cccc(NC(=O)c2cccc(Cl)c2)c1	/	/	/	4%	/	/
COC(=O)/C=C1/SC(=NC(=O)c2cccc([N+](=O)[O-])c2)NC1=O	7%	4%	3%	-19%	0%	-16%
CCc1ccc(NC(=O)c2nc(SCc3ccccc3F)ncc2Cl)cc1	24%	5%	7%	/	/	/
COC(=O)N/N=C/c1ccc([N+](=O)[O-])o1	56µM*	-44%	-8%	?	-7%[57.1 µM]	-4%
Cc1ccccc1N(CC(=O)NCCSCc1ccco1)S(C)(=O)=O	56µM*	-11%	0%	?	-18%	-11%
Cc1ccc(/C=C2\SC(=S)N(C3CCS(=O)(=O)C3)C2=O)cc1 (stereo not drawn)	45%	-11%	6%	31%	2%	7%
COCCn1c(=O)c(C)nc2cnc(N3CCN(C)CC3)nc21	/	1%[60.1 µM]	/	/	/	/
N#Cc1ccc(S(=O)(=O)N2CCN(c3nc(-c4ccccc4)nc4ccccc34)CC2)cc1	1%	6%	17%	/	/	/
COc1cc2c[n+](C)c3c4ccccc4ccc3c2cc1OC	?	32µM*	6.3µM*	/	-22%	?
CCOC(=O)c1ccc(CC(=O)c2ccc(O)cc2O)o1	0%	-16%	-1%	29%	-5%	-7%
COc1ccccc1C(=O)NN1C(=O)/C(=C/c2cccn2C)SC1=S	/	/	/	16%	/	/
CC1CCc2nc3ccc(S(=O)(=O)N4CCC(C(=O)N5CCCCC5)CC4)cc3c(C(=O)O)c2C1 (stereo not drawn)	9%	-7%	16%	26%	-6%	-12%
O=C(/C=C/c1ccco1)OCc1nnc(-c2ccccc2)o1	79µM*	-34%	1%	22µM*	-18%	24%
COc1cc(Cl)c(NC2=CC(=O)C(=O)c3ccccc32)c(OC)c1	?	-1%	-29%	/	8%	56µM*
CC(C)c1nn2c(=O)cc(COC(=O)c3ccc(NC(=O)C4CCCCC4)cc3)nc2s1	18%	-6%[60.1 µM]	1%	12%	/	79µM*
COc1ccc(OC)c(/C=C/c2cc3ccccc3cn2)c1	-23%	-11%	?	/	/	/
O=S(=O)(Nc1nc2ccccc2nc1Nc1ccc2c(c1)OCCO2)c1cccs1	?	-42%	-11%	18µM*	?	?
Cc1[nH]n(-c2ccccc2)c(=O)c1C(C[N+](=O)[O-])c1ccc(Cl)cc1 (stereo not drawn)	-11%	-1%	-2%	-18%	-35%	-16%
SMILES	POLI inh	POLK inh	FEN1 inhibitor	POLB inh	WRN helicase inh	Pol eta inh
C[n+]1cccc(C2C(C#N)=C(N)Oc3c2ccc2ccccc32)c1 (stereo not drawn)	109%	-23%	-24%	7%	28%	-14%
COc1ccc(C(=O)/C=C/c2cc(C(=O)O)cc3c2OCOC3)c(O)c1	?	-27%	-4%	?	?	50µM*
COCCn1c(=O)c(-c2ccc(F)cc2)nc2cnc(N3CCOCC3)nc21	/	1%[60.1 µM]	/	/	/	/
O=C(Cc1cc(=O)[nH][nH]1)N/N=C/C=C/c1ccccc1	?	-31%	?	-14%	?	14µM*
O=C1/C(=C/c2ccc(Br)cc2)Oc2cc(O)ccc21	39%	-3%	0%	14µM*	7%	-24%
CNC(=O)C1(C(F)(F)F)CC(CCCO)CCCO1 (stereo not drawn)	-10%	-22%	2%	/	/	/
COCCCNc1nc(N)c([N+](=O)[O-])c(Nc2cc(OC)ccc2OC)n1	52%	-11%	-3%	3%	-4%	6%
Cn1nnc(NC(=O)/C=C/c2ccco2)n1	50%	1%	9%	2%	12%	-11%
O=C(CSc1ccccc1Cl)NC1CCCc2ccccc21 (stereo not drawn)	95%	-14%	-5%	13µM*	-9%	-7%
COc1ccc(N2CCN(C(=O)CCc3c(C)nc4c(-c5ccccc5)c(C)nn4c3C)CC2)cc1	21%	-3%	12%	8%	/	-30%
CCC(=O)Nc1ccc(CC)cc1-c1nc2ccccc2n(CC(=O)c2ccc(OC)cc2)c1=O	-9%	-21%	0%	?	/	8%
O=c1[nH]c2ccc(S(=O)(=O)N3CCN(c4ccccc4)CC3)cc2[nH]c1=O	40µM*	?	56µM*	45µM*	?	79µM*
Nc1nc2c(nc(Br)n2C2OC3COP(=O)(O)O[C@@H]3C2O)c(=O)[nH]1 (stereo partly drawn)	/	-7%[60.1 µM]	/	/	/	/
CC(C)(C)n1ncc2c(=O)n(Cc3cccc(Oc4ccccc4)c3)cnc21	2%	10%	5%	/	/	/
CSc1ccc(/C=N/NC(=O)c2ccc(C)c(C)c2)cc1	?	-24%	-16%	25µM*	-9%[11.6 µM]	?
O=C(O)c1ccc2c(c1)C1C=CCC1C(c1cc3c(cc1Br)OCO3)N2 (stereo not drawn)	?	-11%	-12%	-2%	1%	-15%
CCCCOc1ccc(CC(=O)N(C)OC)cc1	44%	-7%	0%	/	/	/
COC(=O)CCC(=O)OC1(C)C(=O)C=C2C=C(C3CC3)N(CCCCO)C=C2C1=O (stereo not drawn)	25µM*	-30%	-4%	-2%	7%	7%
O=C(Nc1ccc(N2CCOCC2)cc1)c1ccc2nc(-c3ccco3)c(-c3ccco3)nc2c1	-5%	-25%	11%	0%	-9%	-14%
Cc1ncc(CN2CCCC(C(=O)Nc3ccc(-c4ccco4)cc3)C2)cn1 (stereo not drawn)	32µM*	?	-13%	-2%	-30%	?
CNc1ccc(Br)cc(C(=O)/C=C/c2cccc(OC)c2OC)c1=O	/	-10%	9%	20µM*	11%	2%
